Screening data as filed in PubChem BioAssay.
Sampled rows, rich in hits. Any-hit rate of the full collection: about 10%.
NS1 function inh = influenza NS1 inhibition. Potency, µM (titrated, usually from 46.1 µM), inactives show at the highest dose activity, positive = more growth. 270,000 tested, 0.4% active; further: actives are rising curves; nearly all actives have a fitted effect of over 50% in size
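OD600 was taken as the measure of yeast growth restored by compound in an NS1-expressing S. cerevisiae strain. Cells had been washed out of glucose medium and diluted 1:100 into galactose -URA medium, pH 6.0.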
Pf growth 48h = inhibits P. falciparum growth in the first generation, 48 h | 310,000 tested, 5.9% active | Potency, µM (doses to about 28.7 µM), for the others: at the top dose activity change, negative = inhibition, usual class: inhibitors | P. falciparum luciferase growth in erythrocytes, 48 h; active means well fitted inhibition curve with a large enough effect; inconclusive means small, poorly fitted or top-dose-only effect, or another doubt; inactive means no such curve, though single readings can be large or run the other way; further: on the % scale 0 is the no-effect control and ±100 the full control effect
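First compound was added to culture medium, then infected red cells at 0.1% parasitemia and 2% hematocrit (final). After incubation at 37 C under 5% CO2, luciferase detection reagent was dispensed and light output recorded.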
Pf growth 96h = P. falciparum growth inhibition at 96 hours; P. falciparum luciferase reporter growth, 96 h; AID 504834; Potency, µM (highest dose often 28.7 µM), for the others: at the top dose activity change, negative = inhibition, hits mostly inhibitors; 320,000 tested, 6.9% active; active means well fitted inhibition curve with a large enough effect; inconclusive means small, poorly fitted or top-dose-only effect, or another doubt; inactive means no such curve, though single readings can be large or run the other way; further: on the % scale 0 is the no-effect control and ±100 the full control effect
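Two parasite generations (96 h, 37 C, 5% CO2) of compound exposure in infected erythrocytes (0.05% parasitemia, 2% hematocrit). Luciferase-reporter P. falciparum; decreased luminescence indicates inhibited growth, aimed at apicoplast-acting delayed death.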
SARS PLP yeast = blocks SARS-CoV papain-like protease in a yeast assay; S. cerevisiae expressing SARS-CoV PLpro, growth rescue; Potency, µM (highest dose often 32.9 µM), inactives show top-dose activity, positive = growth rescue, usual class: activators; 330,000 tested, 0.19% active; AID 485353; further: 0% is about no effect; nearly all actives have a fitted effect of over 55% in size
* = called active by the depositor; u = inconclusive; x = no result shown; [ ] = another dose, or the depositor's remark. Unless noted, the call rests on the fitted dose curve. Potency means the concentration at half of the fitted maximal effect.

SMILES	NS1 function inh	Pf growth 48h	Pf growth 96h	SARS PLP yeast
Cc1ccc(C(=O)N(CC(=O)NC2CCCC2)Cc2cccs2)s1	-8%	-9%	1.5µM*	5%
CCOc1ccccc1N1Cc2cc(C)c(C)cc2C1	13%	13µM*	u	7%
CC1CCN(CC(=O)Nc2ccc(C(=O)N3CCCCC3)cc2)CC1	2%	0%	3.3µM*	4%
O=C(CSc1ccccc1)NCCc1ccc(F)cc1	1%	8%	3.3µM*	5%
COc1ccc(S(=O)(=O)N2CN3CCN(C3)C2)cc1	14%	0%	-24%	-3%
Cc1ccc2c(O)c(C)c(=O)[nH]c2n1	3%	21%	32%	-1%
Cc1ccccc1OCC(=O)NNC(=O)CCc1ccccc1	-2%	0%	u	0%
CCN1CCN(S(=O)(=O)c2ccc(S(=O)(=O)N(CC)Cc3ccccc3)cc2)CC1	-2%	13µM*	u	1%
COc1ccc2c(=O)c3c(=O)n(CCc4ccccc4)c(C(C)C)nc3oc2c1	1%	7.4µM*	5.2µM*	0%
Cc1ccc2nc(-c3ccc(NC(=O)CN4CCN(C(=O)c5ccco5)CC4)cc3)sc2c1	-2%	2.3µM*	1.5µM*	5%
COc1ccc(OC)c(-n2c(SCC(=O)N3CCc4ccccc43)nc3c(c2=O)SCC3)c1	-60%	u	2.3µM*	21%
Cn1c(=O)[nH]c(=O)c2c1nc(N1CCCCCC1)n2CCCSc1nnnn1-c1ccccc1	-9%	u	2.3µM*	8%
O=C(CSc1nc(=O)n(CCN2CCOCC2)c2c1CCCC2)Nc1cccc([N+](=O)[O-])c1	x	31%	23%	1%
CCN(CC)S(=O)(=O)c1ccc2oc(C(=O)NC3CCCc4ccccc43)c(C)c2c1 (stereo unspecified)	u	5.2µM*	x	-8%
CCOc1ccc(S(=O)(=O)N2CCOCC2)cc1NS(=O)(=O)c1ccc(OC)c([N+](=O)[O-])c1	x	6%	-20%	0%
COc1ccc(-c2oc3ncnc(NCCN4CCOCC4)c3c2-c2ccc(OC)cc2)cc1	-147%	x	u	0%
Cc1ccc(S(=O)(=O)N2[C@@H](c3ccc(F)cc3)C(C(=O)O)=CC[C@H]2c2ccc3c(c2)OCO3)cc1	x	u	12µM*	1%
CC(C)(C)c1ccc(C(=O)Nc2ccc(F)cc2)s1	6%	31%	5%	-3%
CC(=O)c1sc(NC(=O)C2(F)C(F)(F)C(F)(F)C(F)(F)C(F)(F)C2(F)F)nc1C	-121%	8.3µM*	-20%	-31%
COC(=O)c1cn(NC(=O)c2cnccn2)c(=O)c2ccccc12	-140%	9.3µM*	-10%	u
COc1ccccc1C1CC(=O)Nc2cc(C)c(C)cc21 (stereo unspecified)	28%	-21%	13µM*	0%
O=C(c1cc(F)ccc1F)C1CCCN(C(=O)c2cccs2)C1 (stereo unspecified)	-6%	9%	u	1%
CCn1c(SCC(=O)Nc2ccc3c(c2)OCO3)nc2c(c1=O)SC(C)C2 (stereo unspecified)	-109%	u	u	-20%
CN(CC(=O)Nc1cc(Cl)cc(Cl)c1)Cc1cccs1	-3%	-17%	-3%	-8%
O=C(O)CNC(=O)c1ccc(NC(=O)/C(=C/c2cccc([N+](=O)[O-])c2)NC(=O)c2ccco2)cc1	5%	-6%	-3%	1%
SMILES	NS1 function inh	Pf growth 48h	Pf growth 96h	SARS PLP yeast
CCOC(=O)N1CCC(Nc2c(-c3ccc(C)cc3)c(=O)c2=O)CC1	-3%	-1%	3%	-6%
O=C(CCCn1cncn1)N1CCCC(Nc2ccc(F)cc2)C1 (stereo unspecified)	8%	10%	13%	0%
Cc1ccc(-n2c(C)nc3c(cnn3-c3ccccc3Cl)c2=O)cc1C	-61%	x	3.7µM*	-13%
Cc1ccc(S(=O)(=O)Oc2ccc(/C=C(/NC(=O)c3ccccc3)C(=O)Nc3ccccc3)cc2)cc1	u	u	9.3µM*	4%
O=C(OCCOCCN=C1NS(=O)(=O)c2ccccc21)c1ccc(F)cc1	-4%	10%	14%	2%
CCOC(=O)c1cnc2c(CC)cccc2c1NCCCN1CCOCC1	-5%	u	u	5%
COc1cc(NC(=O)COc2ccc(C)c(C)c2)ccc1NC(=O)c1ccco1	-39%	7.4µM*	29%	-7%
CCCCn1c(N)c(N(Cc2ccccc2OC)C(=O)c2cc(CC)c(C)s2)c(=O)[nH]c1=O	x	13µM*	u	2%
